Measurements published in PubChem BioAssay (Tox21).
Inconclusive results are not listed. Calls of active or inactive are those of the source. Unless noted, calls follow the shape of the dose curve; as a rule, active = well fitted curve in the direction sought with a large enough effect in the repeat runs; inconclusive = weak or mixed curves; inactive = no such curve, though single readings can be large; an effect the other way counts as inactive or inconclusive.

Tests used:
[1] = qHTS assay for small molecules that induce genotoxicity in human embryonic kidney cells expressing luciferase-tagged ATAD5 (AID 651632); also: nearly all actives have a fitted effect of over 15% in size
Summary of the method: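 Luminescence read-out: after 16 hr compound exposure at 37C, ATAD5-luciferase HEK293T cells received Amplite, 30 min RT, then CCD imaging. A rise in signal marks genotoxic stress.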

[2] = qHTS assay for small molecules that induce genotoxicity in human embryonic kidney cells expressing luciferase-tagged ATAD5 - cell viability (AID 651634; calls by dose curve; also: nearly all actives have a fitted effect of over 25% in size)
Summary of the method: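 HEK293T ATAD5-luc cells, 2,000/well; compound 15.5 hr, 37C/5% CO2; CellTiter-Fluor 30 min, 37C; fluorescence read.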

[3] = qHTS assay for small molecule disruptors of the mitochondrial membrane potential - cell viability (AID 720634; calls by dose curve;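 also: human HepG2 liver cancer cells; nearly all actives have a fitted effect of over 20% in size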)
Summary of the method: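 Luminescence from CellTiter-Glo (ATP content) gave viability in HepG2 cells, read in the same wells as the MMP dye assay after 1 hr compound exposure at 37 C.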

[4] = qHTS assay for small molecule disruptors of the mitochondrial membrane potential (AID 720635)
Summary of the method: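 HepG2 cells exposed to compound 1 hr at 37C, then Mito-MPS dye 30 min. Ratio read of aggregate (540/590 nm) versus monomer (490/535 nm) fluorescence.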

[5] = qHTS assay to test for compound auto fluorescence at 590 nm (red) in HepG2 cells (AID 720674)
Summary of the method: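 HepG2 cells, 2,000 per well in MEM with 10% FBS, attached overnight at 37 C, then got 23 nL compound or DMSO. After 1 hr at 37 C, 5% CO2, red fluorescence was read at 540/590 nm against Rose Bengal sodium as reference.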

[6] = qHTS assay to test for compound auto fluorescence at 535 nm (green) in HepG2 cells (AID 720675); also: potency is read from the fitted curve at half-maximal effect
[7] = qHTS assay to test for compound auto fluorescence at 460 nm (blue) in HEK293 cells (AID 720678)
Summary of the method: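 Measured: blue fluorescence (Ex 405/Em 460 nm) of compound-treated HEK293 cells, incubated overnight at 37C with 5% CO2 and scaled to triamterene equivalents.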

[8] = qHTS assay to test for compound auto fluorescence at 590 nm (red) in HEK293 cells (AID 720679)
Summary of the method: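 Using HEK293 cells at 2,000 per well, the screen added 23 nL of each compound after cell attachment and incubated overnight (37C, 5% CO2). The plate reader then captured red-label fluorescence, Ex/Em 540/590nm.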

[9] = qHTS assay to test for compound auto fluorescence at 535 nm (green) in HEK293 cells (AID 720680); also: potency is read from the fitted curve at half-maximal effect
[10] = qHTS assay to test for compound auto fluorescence at 460 nm (blue) in HEK293 cell free culture (AID 720681)
Summary of the method: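 Compounds were added to cell-free DMEM with 10% FBS and fluorescence read directly. The blue channel used 405 nm excitation and 460 nm emission, with triamterene as the reference fluorophore.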

[11] = qHTS assay to test for compound auto fluorescence at 535 nm (green) in HEK293 cell free culture (AID 720682); also: potency is read from the fitted curve at half-maximal effect
Summary of the method: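 Measurement is a direct plate read of green fluorescence (485 nm in, 535 nm out) after compound addition to serum-supplemented DMEM lacking cells, with fluorescein used to express intensities.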

[12] = qHTS assay to test for compound auto fluorescence at 590 nm (red) in HEK293 cell free culture (AID 720683)
Summary of the method: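 Cell-free wells of DMEM with 10% FBS received compound, and intrinsic fluorescence was read at excitation/emission 540/590 nm. Values expressed as equivalence to Rose Bengal sodium.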

[13] = qHTS assay to test for compound auto fluorescence at 590 nm (red) in HepG2 cell free culture (AID 720684)
Summary of the method: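 Auto fluorescence equivalency versus Rose Bengal sodium, red channel Ex/Em 540/590 nm; compounds in cell-free MEM/10% FBS; DMSO vehicle control.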

[14] = qHTS assay to test for compound auto fluorescence at 460 nm (blue) in HepG2 cell free culture (AID 720685)
Summary of the method: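 Cell-free plates of MEM plus 10% FBS received 23 nL compound or DMSO vehicle; blue-channel (405/460 nm) intensity scored against triamterene as reference fluorophore.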

[15] = qHTS assay to test for compound auto fluorescence at 535 nm (green) in HepG2 cell free culture (AID 720686); also: potency is read from the fitted curve at half-maximal effect
[16] = qHTS assay to test for compound auto fluorescence at 460 nm (blue) in HepG2 cells (AID 720687)
Summary of the method: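 HepG2 cells in MEM with 10% FBS, attached overnight at 37 C, were exposed to compound or DMSO for 1 hr at 37 C, 5% CO2. Blue fluorescence was read at 405/460 nm, with triamterene as reference fluorophore.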

[17] = biological target: Glucocorticoid receptor (Homo sapiens) (UniProt P04150); assay: qHTS assay to identify small molecule agonists of the glucocorticoid receptor (GR) signaling pathway (AID 720691; active = well fitted activation curve with a large enough effect in the signal ratio in the repeat runs, not every such curve was filed as active; the % refers to the signal ratio); conditions: GR-bla HeLa, beta-lactamase reporter ratio, 18 h; activation: at 62.4 µM (top of the series)
Sequence of Glucocorticoid receptor (Homo sapiens) (P04150 whole entry, looked up): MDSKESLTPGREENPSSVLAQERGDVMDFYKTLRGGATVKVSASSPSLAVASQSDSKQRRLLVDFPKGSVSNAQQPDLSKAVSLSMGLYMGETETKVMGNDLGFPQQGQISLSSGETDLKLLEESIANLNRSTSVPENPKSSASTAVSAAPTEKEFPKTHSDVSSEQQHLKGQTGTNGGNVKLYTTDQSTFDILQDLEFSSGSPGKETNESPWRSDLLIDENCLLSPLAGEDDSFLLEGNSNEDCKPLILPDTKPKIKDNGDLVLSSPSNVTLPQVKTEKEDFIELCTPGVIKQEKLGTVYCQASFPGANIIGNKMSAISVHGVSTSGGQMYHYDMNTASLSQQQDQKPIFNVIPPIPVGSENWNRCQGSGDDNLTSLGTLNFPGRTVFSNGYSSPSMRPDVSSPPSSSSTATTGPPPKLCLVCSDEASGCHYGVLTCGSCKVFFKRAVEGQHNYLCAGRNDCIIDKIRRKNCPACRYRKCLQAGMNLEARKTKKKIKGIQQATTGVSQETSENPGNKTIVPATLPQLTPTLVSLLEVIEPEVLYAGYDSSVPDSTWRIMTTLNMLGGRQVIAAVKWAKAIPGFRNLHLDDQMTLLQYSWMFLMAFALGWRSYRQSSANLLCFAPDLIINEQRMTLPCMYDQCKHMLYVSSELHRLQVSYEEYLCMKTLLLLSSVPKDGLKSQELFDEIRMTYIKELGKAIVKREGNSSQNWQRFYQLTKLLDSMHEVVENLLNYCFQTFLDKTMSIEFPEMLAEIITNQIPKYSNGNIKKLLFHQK
Summary of the method: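 HeLa GR-bla reporter line; cells pre-incubated 4 h, compound in DMSO 18 h at 37 C; LiveBLAzer B/G FRET substrate 2 h RT; fluorescence intensity read-out.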

[18] = biological target: Glucocorticoid receptor (Homo sapiens) (UniProt P04150); assay: qHTS assay to identify small molecule antagonists of the glucocorticoid receptor (GR) signaling pathway (AID 720692; active = well fitted inhibition curve with a large enough effect in the signal ratio in the repeat runs, not every such curve was filed as active; the % refers to the signal ratio; also: potency is read from the fitted curve at half-maximal effect)
Summary of the method: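 Read-out: beta-lactamase FRET substrate fluorescence, 2 h at room temperature, in HeLa cells stably carrying a GRE-driven bla reporter. Compounds were co-incubated with 5 nM dexamethasone agonist (final) for 18 h at 37 C.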

[19] = qHTS assay for small molecule agonists of the p53 signaling pathway - cell viability (AID 651633; calls by dose curve;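 also: p53RE-bla HCT reporter cells with a stable beta-lactamase p53 reporter; nearly all actives have a fitted effect of over 30% in size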)
Summary of the method: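 p53RE-bla cells were treated with compound for 16 hours at 37 C. Cytotoxicity was then measured as CellTiter-Glo luminescence after 30 min at room temperature.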

Measured: Potency
Tags tell the direction and shape of the fitted curve or compound fluorescence and quenching.

CCCCCCCCCCCCCCCC(=O)O[C@@H]1CC(C)=C(/C=C/C(C)=C/C=C/C(C)=C/C=C/C=C(C)/C=C/C=C(C)/C=C/C2=C(C)C[C@@H](OC(=O)CCCCCCCCCCCCCCC)CC2(C)C)C(C)(C)C1
active: [18] 12 µM
inactive: [1] | [2] | [3] | [4] | [5] | [6] | [7] | [8] | [9] | [10] | [11] | [12] | [13] | [14] | [15] | [16] | [17]

O=C(O)CN(CC(=O)O)CC1=CC2C(=CC1=O)Oc1cc(O)c(CN(CC(=O)O)CC(=O)O)cc1C21OC(=O)c2ccccc21 (stereo unspecified)
active: [6] 10 µM | [9] 11.2 µM [fluorescent] | [11] 11.2 µM [fluorescent] | [15] 11.2 µM [fluorescent]
inactive: [1] | [19] | [3] | [7] | [10] | [14] | [16]

CCCCC[C@H](O)/C=C/[C@H]1[C@H](O)CC(=O)[C@@H]1CCCCCCC(=O)O
inactive: [1] | [2] | [3] | [5] | [6] | [7] | [8] | [9] | [10] | [11] | [12] | [13] | [14] | [15] | [16]

COc1ccccc1N1CCN(CCCC(=O)c2ccc(F)cc2)CC1
inactive: [1] | [2] | [3] | [5] | [6] | [7] | [8] | [9] | [10] | [11] | [12] | [13] | [14] | [15] | [16] | [17] | [18]

CCC(=O)Oc1ccc2c(c1)CC[C@@H]1[C@@H]2CC[C@]2(C)[C@@H](OC(=O)CC)CC[C@@H]12
inactive: [1] | [2] | [3] | [4] | [5] | [6] | [7] | [9] | [10] | [11] | [12] | [13] | [14] | [15] | [16] | [17]
active: [18] 4.25 µM

CN1CCN(C2=Nc3ccccc3Cc3ccccc32)CC1
inactive: [1] | [2] | [3] | [5] | [6] | [7] | [8] | [9] | [10] | [11] | [12] | [13] | [14] | [15] | [16] | [17] | [18]

CC(C)N=c1cc2n(-c3ccc(Cl)cc3)c3ccccc3nc-2cc1Nc1ccc(Cl)cc1
inactive: [1] | [2] | [3] | [5] | [6] | [7] | [8] | [9] | [10] | [11] | [12] | [13] | [14] | [15] | [16] | [17]

C=C1C(=C/C=C2\CCC[C@]3(C)[C@@H]([C@H](C)/C=C/[C@H](C)C(C)C)CC[C@@H]23)C[C@@H](O)C[C@@H]1O
inactive: [1] | [2] | [3] | [5] | [6] | [7] | [8] | [9] | [10] | [11] | [12] | [13] | [14] | [15] | [16]

CCC(=O)O[C@@H]1CC(=O)O[C@H](C)C/C=C/C=C/[C@H](O)[C@H](C)C[C@H](CC=O)[C@H](O[C@@H]2O[C@H](C)[C@@H](O[C@H]3C[C@@](C)(O)[C@@H](OC(=O)CC)[C@H](C)O3)[C@H](N(C)C)[C@H]2O)[C@H]1OC
inactive: [1] | [2] | [3] | [4] | [5] | [6] | [7] | [8] | [9] | [10] | [11] | [12] | [13] | [14] | [15] | [16] | [17] | [18]

CN1CCN(C(c2ccccc2)c2ccc(Cl)cc2)CC1 (stereo unspecified)
inactive: [1] | [19] | [3] | [5] | [6] | [7] | [8] | [9] | [10] | [11] | [12] | [13] | [14] | [15] | [16] | [17] | [18]
